Source: PubChem BioAssay AID651951 (The Scripps Research Institute Molecular Screening Center, 2012)
About 1,100 (46%) of roughly 2,400 compounds were called active. So high a share suggests a set chosen from earlier hits. Not all results are given here. Unmarked numbers belong to inactive results.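 How the source made its calls: active means inhibition above the run cutoff, the mean inhibition of all test compounds plus 3 SD (cut at about 49% in these data); inactive means the rest.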

target: Trace amine-associated receptor 1 (Homo sapiens) (UniProt Q96RJ0); assay: loss of beta-PEA response after agonist pre-exposure – cell-based, fluorescence, tachyphylaxis, counter-screen for TAAR1 agonist project, confirmation (AID 651951); details: CHO RD-HGA16 hTAAR1, Fluo-8 calcium, at 3 µM, active compounds read high;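 further: beta-PEA stimulus applied at its EC80; loss of beta-PEA calcium signal after compound pretreatment read as receptor desensitization; 0% = DMSO with beta-PEA at EC80 and 100% = DMSO alone without agonist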
Sequence (Q96RJ0 whole entry, looked up): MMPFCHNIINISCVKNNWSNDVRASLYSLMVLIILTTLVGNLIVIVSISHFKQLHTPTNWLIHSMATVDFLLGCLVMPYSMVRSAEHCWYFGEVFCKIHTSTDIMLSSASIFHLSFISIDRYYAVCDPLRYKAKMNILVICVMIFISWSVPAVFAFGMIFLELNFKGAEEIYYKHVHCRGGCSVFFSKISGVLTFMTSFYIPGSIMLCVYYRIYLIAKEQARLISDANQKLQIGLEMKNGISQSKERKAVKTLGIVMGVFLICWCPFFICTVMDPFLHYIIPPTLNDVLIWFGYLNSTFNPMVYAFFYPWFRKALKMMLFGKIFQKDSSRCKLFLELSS

Compound	inhibition
CCC(=NCCc1ccccc1)c1c(O)n(C2CCCCC2)c(=O)[nH]c1=O	55.8% (active)
Cc1cccc(N2C(=O)NC(=O)/C(=C\c3cnn(-c4ccccc4)c3)C2=O)c1	54.4% (active)
CC(Cc1ccccc1)NC=O (centres undefined)	78.2% (active)
CCCCC(=O)N/N=C/c1c(O)n(CC)c(=S)n(CC)c1=O	88% (active)
Clc1ccc2nc3c(c(-c4ccccc4)c2c1)CNCC3	39.3%
COc1ccc(Br)cc1CNCCc1cccc(Cl)c1	40%
NCC(O)c1ccc(O)cc1 (centres undefined)	53.1% (active)
O=C1NC(=O)N(Cc2ccco2)C(=O)/C1=C\c1ccc(-c2ccc(F)cc2)o1	42.5%
c1ccc(CCNC2CCCCCC2)cc1	91% (active)
